Results as given in PubChem BioAssay AID624417 (National Center for Advancing Translational Sciences (NCATS), 2012).
The whole screen tested about 410,000 compounds, of which about 6,400 (1.6%) were called active. Inconclusive results (about 20%) are left out. The entries come from a sample that favours actives as a whole. Values without a mark were called inactive. Calls come from the whole dose curve; as a rule, active = well fitted inhibition curve with a large enough effect; inconclusive = small, poorly fitted or top-dose-only effect; inactive = no such curve, though single readings can be large or run the other way.

Biological target: Glucagon-like peptide 1 receptor (Homo sapiens) (UniProt P43220)
Sequence (P43220 whole entry, looked up): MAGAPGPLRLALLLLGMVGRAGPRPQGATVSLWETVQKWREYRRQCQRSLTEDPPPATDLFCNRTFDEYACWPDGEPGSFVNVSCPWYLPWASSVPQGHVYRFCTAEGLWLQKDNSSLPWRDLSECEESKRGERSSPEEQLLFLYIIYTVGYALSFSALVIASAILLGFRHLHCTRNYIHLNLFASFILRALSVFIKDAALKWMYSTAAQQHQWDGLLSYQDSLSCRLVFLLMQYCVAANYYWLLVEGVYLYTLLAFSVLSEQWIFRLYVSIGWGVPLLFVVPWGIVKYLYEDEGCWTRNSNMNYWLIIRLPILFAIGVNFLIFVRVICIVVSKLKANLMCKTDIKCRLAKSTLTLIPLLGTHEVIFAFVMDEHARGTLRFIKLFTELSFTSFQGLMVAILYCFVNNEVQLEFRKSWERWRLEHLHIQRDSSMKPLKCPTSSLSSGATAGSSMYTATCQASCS
Assay: qHTS of GLP-1 Receptor Inverse Agonists (Inhibition Mode); note: nearly all actives have a fitted effect of over 55% in size
Details: HEK293 GLP-1R CRE-luciferase, luminescence, 24 h, GLP-1R form is constitutively active; series mostly up to 38.3 µM; activity change, negative = inhibition: at the top concentration
Summary of the method: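 Using stably transfected HEK293 (constitutively active GLP-1R, cAMP-luciferase reporter), compounds were incubated 24 hr and luciferase measured by luminescence.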
% is set by controls: 0 for no effect and ±100 for the full control effect; potency is the fitted concentration of half-maximal effect.

Structure (SMILES) | activity change, negative = inhibition [%] | Potency
CC(C)(C)c1ccc(C(=O)NNC(=O)Cc2ccccc2)cc1 | -24.5 | –
Cc1ccc(NC(=O)Cc2ccc(NC(=O)N3CCCCc4ccccc43)cc2)cc1 | – | 7.94 µM (active)
Cc1cc2oc(=O)cc(CN(C)Cc3ccccc3)c2cc1Cl | -22.1 | –
O=C(c1cc2sccc2n1Cc1ccc(F)cc1)N1CCc2ccccc21 | – | 5.01 µM (active)
COc1ccc(/C=N/Nc2ncnc3sc4c(c23)CCCC4)cc1O | – | 10 µM (active)
COc1ccc(C2CC(=O)NC(=O)C2)cc1 | 13.7 | –
CC(C)CCC(=O)Nc1cc(S(=O)(=O)N2CCOCC2)ccc1N1CCCC1 | 8.82 | –
CCC1CCCCN1CCCNC(=O)C1CCC(Cn2c(=O)[nH]c3ccccc3c2=O)CC1 (stereo not given) | 0 | –
CCCNC(=O)c1cc(C2CCCCN2C(=O)OC)on1 (stereo not given) | 33.7 | –
CC1(C)NC(=O)N(CC(=O)Nc2ccc(-c3ccccc3)cc2)C1=O | 0.129 | –
COc1cc(/C=C2/C(=O)NN(c3cccc(Cl)c3)C2=O)cc(Br)c1O | – | 5.01 µM (active)
CC1Cc2ccccc2N1S(=O)(=O)c1cccc(C(=O)NCC(c2ccco2)N2CCCC2)c1 (stereo not given) | – | 10 µM (active)
O=C(C(=O)N1CCC(c2ccccc2)CC1)c1ccccc1 | 16 | –
O=C1NC[C@H](CCCCN2C[C@H](Cc3ccc(O)cc3)N(CC3CCCCC3)C(=O)C2=O)N(CCc2ccccc2)C1=O | 17.3 | –
CSc1ccc(CNC(=O)C2(C)CCCN2C)cc1 (stereo not given) | 9.89 | –
CC(C)Oc1c(Br)cc(Br)cc1/C=N/NC(N)=S | – | 2.51 µM (active)
Cn1nccc1C(=O)NC1CCCc2c1cnn2-c1ccc(F)cc1F (stereo not given) | 10 | –
NS(=O)(=O)c1ccc(CNC(=O)c2cccc(S(=O)(=O)N3CCc4ccccc43)c2)cc1 | -4.07 | –
COc1cc(C(=O)N2CCOC23CCN(Cc2ccccc2)CC3)cc(OC)c1OC | -13.8 | –
Nc1nc(CSc2nnnn2-c2ccccc2)nc(Nc2ccccc2)n1 | 25.2 | –
CC(=O)Nc1cnc(-c2ccc(O)cc2C)cn1 | 18.2 | –
Cc1ccc(OCCOc2cccc(/C=N/NC(N)=O)c2)cc1 | 58.1 | –
O=C(CN1CCCCCC1)Nc1ccc(Br)cc1[N+](=O)[O-] | -24.9 | –
COc1ccccc1-c1sc2ccccc2c1-c1ccc(Br)nc1 | – | 10 µM (active)
CCCS(=O)(=O)NC(=O)C1(C)CCCN(C(=O)c2cccs2)C1 (stereo not given) | -0.887 | –

Structure (SMILES) | activity change, negative = inhibition [%] | Potency
CN(Cc1ccccc1)C(=O)COC(=O)c1ccccc1Nc1ccccc1 | – | 12.6 µM (active)
CCN1CCN(CCCCOc2ccccc2F)CC1 | 0.199 | –
Cc1ccc(C=O)c([B-](F)(F)F)c1 | -30.1 | –
O=c1cc(Cn2nnc(-c3ccc(Cl)cc3)n2)nc2sccn12 | 0 | –
Cc1ccc(Cl)cc1NC(=O)CSc1nc2ccccc2nc1Cc1ccccc1 | -6.16 | –
CC(C)Nc1ncnc2c1ncn2[C@H]1CN(Cc2ccncc2)C[C@@H](CO)O1 | 29.6 | –
O=C(Cc1ccc([N+](=O)[O-])cc1)NCCS(=O)(=O)N1CCN(c2ccccc2)CC1 | -2.98 | –
Cc1cc(Br)cn2c(Cc3ccccc3C(F)(F)F)c(-c3ccc(Cl)cc3)nc12 | -21.1 | –
CCOc1ccccc1/C=N/Nc1nc2ccccc2o1 | 4.76 | –
O=C(c1cccs1)N1C[C@H](n2cc(C3CC3)nn2)[C@@H](O)C[C@@H]1c1ccccc1 | -2.08 | –
CCN(CC)C(=O)C(C)N1c2cccc3cccc(c23)S1(=O)=O (stereo not given) | -23.4 | –
Cc1nc2ccccc2c(C(=O)O)c1-c1ccccn1 | -10.1 | –
C[C@H]1Cn2cnc(C(=O)N[C@@H](Cc3c[nH]c4ccccc34)C(=O)OC(C)(C)C)c2C(=O)N1 | 6.39 | –
COc1ccc(C(=O)NC(=S)Nc2ccccc2N2CCN(S(C)(=O)=O)CC2)cc1OC | 19.1 | –
Cc1cccc(N2CCN(C(=O)c3cccc(N4C(=O)C5C6C=CC(C6)C5C4=O)c3)CC2)c1C (stereo not given) | 1.97 | –
CCCN(CC(=O)Nc1ccccc1C)C(=O)c1ccc(OCC(=O)N2CCOCC2)c(OCC)c1 | 7.89 | –
Cc1ccc2nc(-c3ccccc3)c(CC3CCCCC3)n2c1 | -29.8 | –
CCNC(=O)C1(C)CCCN(Cc2noc(-c3ccccc3OC)n2)C1 (stereo not given) | -13.4 | –
COc1ccc(CNC(=O)Cn2nnc(-c3ccccc3F)n2)cc1 | 16 | –
O=C(NC1CCCC1)C1c2ccccc2OCC(=O)N1Cc1ccccc1 (stereo not given) | 1.36 | –
CCc1cccc(CC)c1N1C(=O)CC(Sc2ccccc2N)C1=O (stereo not given) | -11.6 | –
COc1ccc(N2CCN(S(=O)(=O)c3cc(Br)cnc3N)CC2)cc1 | 11.4 | –
COc1ccc(NC(=O)C2=NNC(=O)CC2)cc1S(=O)(=O)N1CCCCC1 | 33.5 | –
COc1ccc(Cl)cc1-n1c(C)cc(C(=O)OCC(=O)N2CC(=O)Nc3ccccc32)c1C | – | 10 µM (active)
Cc1nnsc1C(=O)NCc1c(F)cccc1Cl | 3.98 | –

Structure (SMILES) | activity change, negative = inhibition [%] | Potency
Cn1c(NCc2cccnc2)nc2cc(-c3ccc(F)cc3)sc2c1=O | 35.5 | –
Fc1ccccc1COc1cccc2cccnc12 | -24 | –
COc1ccc(C(=O)N2CCCCC2c2cc(C(=O)Nc3ccccc3)no2)cc1 (stereo not given) | – | 10 µM (active)
c1ccc(CCc2nc(-c3ccncc3)no2)cc1 | 2.26 | –
CCN(CC(=O)Nc1cc(Cl)ccc1C)C(=O)CN1C(=O)NC2(CCCC2)C1=O | 2.03 | –
CC1=NN(C(=O)c2ccc(Br)cc2)C(O)(c2ccccc2)C1 (stereo not given) | – | 1.12 µM (active)
O=C(NCc1ccccc1)C1c2ccccc2OCC(=O)N1CCCN1CCOCC1 (stereo not given) | 20.2 | –
Cc1ccc(NC(=S)N(CCCN2CCCC2)Cc2cccn2Cc2ccc(Cl)cc2)cc1 | – | 2.24 µM (active)
COc1ccc(C/C(N)=N/OC(=O)c2ccco2)cc1OC | 47.5 | –
CNC(=O)C[C@H]1C(=O)N(Cc2ccccc2)C[C@@H]1CSC | 3.07 | –
Cc1ccc(-c2ccc(C3=CC(=O)CC(C)(C)C3=O)cc2)cc1 | 4.58 | –
Cc1ccc(S(=O)(=O)N(CC(=O)Nc2cccnc2)c2ccc(Br)cc2)cc1 | – | 11.2 µM (active)
O=C(Nc1cccc2cccnc12)c1ccc2sc([C@H]3C[C@H](O)[C@@H](CO)O3)nc2c1 | -7.33 | –
COc1ccc(-c2cn3ccc(C)cc3n2)cc1 | – | 6.31 µM (active)
CN(Cc1c(F)cccc1Cl)C(=O)COC(=O)Cn1cnc2ccccc2c1=O | 8.86 | –
CCCNC(=O)C1(C)CCN(C(=O)c2ccccc2OC(F)(F)F)C1 (stereo not given) | -9.35 | –
CC(C)c1ccccc1OCC(O)CN(CC(O)COc1cccc2ccccc12)C(C)C (stereo not given) | – | 8.91 µM (active)
CCN(CC)CCNC(=O)c1sc2ncn(CC(=O)Nc3ccc(C)c(Cl)c3)c(=O)c2c1C | – | 11.2 µM (active)
O=[N+]([O-])c1ccc(N2CCOCC2)cc1 | 2.47 | –
CC1(C)CC(=O)C=C(c2ccccc2CO)C1=O | 7.06 | –
Cc1cccc(CN2CCN(C3CN(Cc4cn(Cc5ccccc5F)nn4)S(=O)(=O)C3)CC2)c1 (stereo not given) | -2.68 | –
CCCNC(=S)N1CCC(NC(=O)c2ccc(OC)cc2)CC1 | 2.99 | –
Cc1ccccc1Cn1c(C)c(C(=O)NCc2cccc(C(F)(F)F)c2)sc1=O | -0.425 | –
CCC1=Nc2cc(C(=O)NCCN3CCCC3)ccc2Sc2ccc(C)cc21 | – | 3.55 µM (active)
CN(c1ccccc1)S(=O)(=O)c1cccc(C(=O)NNC(=O)c2ccncc2)c1 | 4.37 | –

Structure (SMILES) | activity change, negative = inhibition [%] | Potency
CCOC(=O)N(C)c1c(CC)nc2c(OCc3ccccc3C(=O)OC)cccn12 | 13.9 | –
Cc1ccc(S(=O)(=O)CC(=O)NC(C)c2ccccc2)cc1 (stereo not given) | -15.5 | –
O=C(CC(c1ccccc1)c1cc(Cl)ccc1O)NCCN1CCOCC1 (stereo not given) | -15.9 | –
Cc1ccc(S(=O)(=O)N[C@H]2CCC[C@@H]2O)cc1 | 12.7 | –
Cc1c(C(=O)NCc2ccc(C#N)cc2)sc(=O)n1Cc1ccc(C(=O)N(C)C)cc1 | 10.9 | –
O=C(CC[C@H]1O[C@@H](n2ccc(=O)[nH]c2=O)[C@H](O)[C@@H]1O)N[C@H](Cc1ccccc1)C(=O)NCc1ccco1 | 12.8 | –
COc1ccc(/C=C/C(=O)Nc2ccc(C34CC5CC(CC(O)(C5)C3)C4)cc2)cc1OC | -5.2 | –
O=C(NCCC1CCCCN1S(=O)(=O)c1cccs1)C(=O)Nc1ccc(F)cc1F (stereo not given) | – | 6.31 µM (active)
Cc1cccc(C)c1-n1c(C)cc(/C=C2\C(=O)NN(c3ccccc3)C2=O)c1C | -33.4 | –
Cc1ccc(C(C)C)cc1OCCN1CCCC1 | -7.22 | –
O=C(Nc1ccccc1N1CCCC1)c1ccc2ccccc2c1 | 4.76 | –
CCN(CC)CCNC(=O)c1ccc(NC(=O)c2c(F)cccc2Cl)cc1 | -15.9 | –
O=C(NC1CCCC1)C1CCN(C(=O)Nc2cccc(Cl)c2)CC1 | -7.43 | –
COc1ccc(-c2cc(NC=O)c3ncc(-c4ccccc4)n3c2)cc1OC | -18.1 | –
Cc1nn(Cc2ccccc2)c(C)c1CNC(=O)c1ccc(F)c(S(=O)(=O)N2CCOCC2)c1 | -18.7 | –
O=C(NCc1ccccc1)C1c2ccccc2OCC(=O)N1C1CC1 (stereo not given) | 17.3 | –
Cc1ccccc1S(=O)(=O)NC(=O)C1(C)CCN1C(=O)C1(c2ccccc2)CCCC1 (stereo not given) | -25.9 | –
Cc1ccc(-c2noc(CCC(=O)Nc3ccccc3N3CCN(C)CC3)n2)cc1 | – | 11.2 µM (active)
CCCCNC(=S)N/N=C1\CCCCc2ccccc21 | – | 11.2 µM (active)
COc1ccc(C(=O)Nc2sc(C)c(C)c2CN2CCOCC2)cc1 | 6.13 | –
COc1ccc(S(=O)(=O)N2CCC(C(=O)NCCC(=O)NCCc3cccc(F)c3)CC2)cc1 | 3.25 | –
CC(=O)Nc1cccc(-c2csc(Nc3cccc(C)n3)n2)c1 | 83.8 | –
Cc1ccc(S(=O)(=O)NN=C2CC(C)(C)CC(=O)C2(C)C)cc1 | -13.3 | –
COc1cccc(-c2nc3nc(C)cc(C)n3c2NC2CCCCC2)c1 | -11 | –
CC1(Oc2cccc(F)c2)CCN(Cc2ccccc2OC(F)F)C1 (stereo not given) | -4.31 | –
